Source: PubChem (National Center for Advancing Translational Sciences (NCATS))
Most compounds without a hit are left out; they make up all but 3% or so of the library.
p53ts 39C tox: cytotoxicity in p53ts cells at nonpermissive temperature | H1299-p53A138V viability at 39C, ATP luminescence, 24 h | Potency, µM (doses to about 46.1 µM), inactives show top-dose activity change, negative = cell killing, most hits filed as cytotoxic | 1.5% of 130,000 active; also: potency is read from the fitted curve at half-maximal effect; % is scaled to controls: 0 for no effect and ±100 for the full control effect; nearly all actives have a fitted effect of over 55% in size
Peg3 imprint: genomic imprint erasure induction. mouse ES Peg3-LacZ reporter, beta-gal luminescence, 40 h. Potency, µM (series often up to 60.7 µM), for inactives: at the highest dose activity change, positive = activation, most hits filed as activators. 0.02% of 110,000 active; also: potency is read from the fitted curve at half-maximal effect
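Imprint erasure is scored as LacZ activity from the silenced maternal Peg3 allele in feeder-free female ES cells cultured 40 h with LIF. Luminescence is normalized to in-plate negative controls and fitted to the Hill equation.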
CRE-bla Fsk: modulators of forskolin-stimulated CRE signaling in CHO cells. CHO CRE-bla reporter (cAMP response element driving beta-lactamase), forskolin EC10, beta-lactamase ratio. 2.5% of 71,000 active. Potency, µM (titrated, usually from 38.2 µM), inactives show at the highest dose activity change, negative = inhibition, hits mostly activators; active = well fitted activation curve with a large enough effect in the signal ratio, with a control signal flat, not every such curve was filed as active; inconclusive = small, poorly fitted or top-dose-only effect, or effect the other way, or a change in a side signal; the % refers to the signal ratio; also: potency is read from the fitted curve at half-maximal effect; % of control where 0% means no effect
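The 460nm/530nm emission ratio after CCF4 loading defined %Activity, from which AC50 values were obtained. CRE-bla CHO cells received compound dilution series together with an EC10 level of NKH 477 for 3 hours at 37 degrees Celsius.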
p53ts 32C kill: p53ts cell cytotoxicity, permissive temperature | H1299-p53A138V at 32C, ATP luminescence viability, 24 h | Potency, µM (series often up to 46.1 µM), inactives show at the top dose activity change, negative = cytotoxicity, usual class: cytotoxic | 0.93% of 130,000 active | AID 924;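 also: potency is read from the fitted curve at half-maximal effect; 0% = DMSO and -100% = full killing by reference compound; nearly all actives have a fitted effect of over 55% in size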
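ATP-content luminescence (ATPlite) read-out after 24 h compound exposure at 32C in H1299-p53A138V cells (600/well). Tested up to 46 uM. Normalized to DMSO (0%) and 100 uM tamoxifen (100% killing); Hill-fit AC50.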
IkB signaling: inhibitors of IkB signaling in ABC-DLBCL cells; ABC-DLBCL IkBa-CBG/CBR dual luciferase ratio, 4 h; response scale: scaled: untreated 0%, proteasome inhibitor 100%; Potency, µM (top dose mostly 57.1 µM), without a hit: at the highest dose IkBa stabilization activation; 0.04% of 110,000 active; active = well fitted curve in the direction sought with a large enough effect in the signal ratio, not every such curve was filed as active; inconclusive = small, poorly fitted or top-dose-only effect, or a change in a side signal; the % refers to the signal ratio;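 also: potency is read from the fitted curve at half-maximal effect; the direction sought is a rising ratio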
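Luminescence ratio of IκBα-fused green versus native red beetle luciferase in OCI-Ly3 cells, 4 h post-doxycycline with compound; red signal alone, scaled from basal (0%) to zero light (-100%), flagged nonspecific or cytotoxic effects.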
CHO via 24h: reduces CRE-bla CHO cell viability after 24 hours; shares compounds with CRE-bla Fsk; CRE-bla CHO viability, ATP luminescence, 24 h; activity, negative = viability loss, % at 46.1 µM; 120 tested, under 10 active; AID 905
CHO tox 40h: CHO cell toxicity at 40 h by ATP luminescence; shares compounds with CRE-bla Fsk; Potency, µM, for inactives: max response, usual class: inhibitors; CRE-bla CHO viability, ATP luminescence, 40 h; AID 906; 120 tested, under 10 active
CRE-luc potent: boosts CRE luciferase signal in HEK293 cells; shares compounds with CRE-bla Fsk; HEK293 CRE-luc2P, NKH477 EC10 potentiation, luminescence, 4 h; Potency, µM (highest dose often 38.3 µM), for inactives: at the top dose activity, positive = activation, usual class: activators; 80% of 120 active; AID 907
Active calls of the source: *; ? = inconclusive; · = no result given; [ ] = another dose, or the depositor's remark. Unless noted, calls follow the shape of the dose curve; as a rule, active = well fitted curve in the direction sought with a large enough effect; inconclusive = small, poorly fitted or top-dose-only effect, or another doubt; inactive = no such curve, though single readings can be large; an effect the other way counts as inactive or inconclusive.

SMILES	p53ts 39C tox	Peg3 imprint	CRE-bla Fsk	p53ts 32C kill	IkB signaling	others
N#CCSc1nc2cc(C(=O)N3CCC(C(N)=O)CC3)ccc2c2nc3ccccc3n12	-6%	-13%	2.5µM*	-1%	-5%
COc1cc(OC)cc(-c2cc3nc4c(c(N5CCN(c6cnccn6)CC5)n3n2)CCCC4)c1	-12%	-26%	1.6µM*	-6%	0%
CCCn1nnc(NC(=O)c2ccc(OCC)c(Cl)c2)n1	-9%	-3%	-2%	5%	0%
CCCCC(=O)Nc1nn(C)c2nc3c(C)cccc3cc12	2%	-9%	?	3%	-1%
O=S(=O)(c1ccccc1)N1CCC[C@@]2(CCN(c3cccc(-c4ccccc4)c3)C2)C1	-15%	·	-12%	-8%	2%[11.4 µM]
COc1ccc(Nc2cc(C(=O)NCCCN(C)C3CCCCC3)c3ccccc3n2)cc1	13µM*	-12%[10.9 µM]	·	-5%	-2%
Cc1cc(C2=NNC(=NC3CC3)SC2)c(C)n1Cc1ccco1	13µM*	·	·	·	·
CCN(c1ccccc1)c1ncnc2c1cnn2-c1ccc(OC)cc1	13µM*	-5%[10.9 µM]	·	?	?
Cc1c(Cl)cccc1Nc1nn2c(=O)c3ccc(C(=O)NCCc4ccccc4)cc3nc2s1	?	-33%[10.9 µM]	·	?	?
CC(C)c1cc(C(=O)Nc2ccc3c(c2)OCO3)no1	?	-58%	-3%	16µM*	?
CC(C)c1ccc2c(c1)CC[C@H]1[C@](C)(CN)CCC[C@]21C	16µM*	-74%	·	?	·
Cc1ccc(-c2nn(CC(=O)NCCN3CCOCC3)c(=O)c3ccccc23)cc1	10%	-9%	-6%	17%	3%
COc1ccc(-c2nn3c(-c4ccccc4C)nnc3c3ccccc23)cc1	10µM*	5%[10.9 µM]	·	25%	4%
CCCN1Cc2cccc(C(=O)Nc3ccc(N4CCN(CC)CC4)cc3)c2C1=O	-5%	-2%	4µM*	1%	0%	CHO via 24h=-2;CHO tox 40h=-6%;CRE-luc potent=7.9µM*
CN(C)C(=O)c1c(NC(=O)c2ccco2)sc2c1CCCCC2	19%	·	·	-1%	·
Cc1ccc(S(=O)(=O)c2cn(C)c3cc(N4CCCCCC4)c(F)cc3c2=O)cc1	·	·	·	-7%	·
CC(=O)Oc1c(S(=O)(=O)c2ccc(C)cc2)c(C)nn1C(C)(C)C	5%	-14%	-11%	-5%	?
Cn1nc(-c2ccc(N3CCCCC3)c(NC(=O)c3ccco3)c2)c2ccccc2c1=O	1%	-12%	1.6µM*	7%	0%	CHO via 24h=-39;CHO tox 40h=?;CRE-luc potent=0.63µM*
CCCCC(=O)Nc1ccc(OCc2cc(=O)n3c(C)csc3n2)cc1	21%	-20%[10.9 µM]	·	2%	1%
O=c1c(CCc2ccccc2)nc2cnc(N3CCNCC3)nc2n1CCc1ccccc1	10µM*	·	?	13µM*	-2%[11.4 µM]
Fc1ccc(-c2cn3cc(Cc4ccccc4)sc3n2)cc1	5µM*	-24%[10.9 µM]	·	2.2µM*	?
CCOC(=O)c1ccc(N2C(=O)c3n[nH]c(-c4ccco4)c3C2c2cccc(O)c2)cc1 (centres undefined)	?	-5%[10.9 µM]	·	?	?
COc1ccc(-c2nc(C#N)c(NCC3CCCO3)o2)cc1OC (centres undefined)	-13%	-33%	13µM*	-17%	-3%
COc1ccc(-c2nc3cnc(N(C)C)nc3n(C[C@H]3CCCO3)c2=O)cc1	-2%	-2%	2µM*	6%	-1%[11.4 µM]
COc1ccc(-n2c(=O)c3c4c(sc3n(Cc3ccccc3)c2=O)CCC4)c(OC)c1	18%	-3%[10.9 µM]	·	10%	3%
SMILES	p53ts 39C tox	Peg3 imprint	CRE-bla Fsk	p53ts 32C kill	IkB signaling	others
O=C1[C@H]2[C@H]3C=C[C@@H](C4[C@H]3[C@@H]3C(=O)N(CN5CCSCC5)C(=O)[C@H]43)[C@H]2C(=O)N1CN1CCSCC1 (some centres undefined)	·	-6%[10.9 µM]	·	·	·
COc1ccc(C2=NOC(C(=O)Nc3cc(C)nn3-c3ccccc3)C2)cc1OC (centres undefined)	-7%	-21%	2.5µM*	7%	-1%
CC(C)(C)Nc1nc(SCc2ccccc2)nc(N2CCOCC2)n1	11%	-17%	2.5µM*	10%	1%
COc1ccc(Cn2c(=O)c3oc4ccccc4c3n(CC(=O)Nc3c(C)cccc3C)c2=O)cc1	21%	-13%[10.9 µM]	·	3%	?
COc1ccccc1NC(=O)c1oc2ccccc2c1NC(=O)c1cc(OC)c(OC)c(OC)c1	7%	-21%	1.3µM*	-4%	1%
Cn1c(C(=O)N2CCN(C(=O)c3ccco3)CC2)cc2c(=O)n(C)c3ccccc3c21	-4%	-1%	4µM*	-8%	-2%
CCOC(=O)C1=C(CN2CCC(C)CC2)NC(=O)NC1c1ccc(Cl)cc1 (centres undefined)	8%	-19%	13µM*	6%	-2%	CHO via 24h=-14;CHO tox 40h=-36%;CRE-luc potent=13µM*
COCCCNC(=O)CCc1c(C)nc2cc(-c3ccc(Cl)cc3)nn2c1C	-24%	-6%[10.9 µM]	·	-13%	?
CCNc1ncc2nc(-c3ccccc3)c(=O)n(CCc3ccccc3)c2n1	5%	·	?	-4%	-3%[11.4 µM]
CNc1nc(SCc2ccccc2)nc(N2CCOCC2)n1	14%	-12%	?	6%	-6%
COc1ccc(/C=C\C(=O)Nc2ccccc2C(=O)O)cc1OC	13µM*	-66%	-11%	16µM*	?
CC1=C(C(=O)Nc2cccc(C(F)(F)F)c2)C(c2ccccc2)n2ncnc2N1 (centres undefined)	0%	-10%[10.9 µM]	·	1%	2%
Cc1ccc(-n2c(=O)c3ccc(C(=O)NCc4ccco4)cc3n(CC(=O)Nc3ccc(C)c(F)c3)c2=O)cc1	?	-8%[10.9 µM]	·	-1%	2%
COc1ccc(CCNC(=O)c2cc(=O)c3cc(C)c(C)cc3o2)cc1OC	2%	14%[10.9 µM]	·	-9%	?
c1ccc2[nH]c(-c3ccnc4ccccc34)nc2c1	-4%	-16%	21%	-11%	10%
CC(=O)c1ccc(NC(=O)/C=C/c2ccc(C)o2)cc1	10µM*	-11%[10.9 µM]	·	7.9µM*	?
COc1ccc(Cl)cc1NC(=O)N1CCC2(CC1)Oc1ccccc1C(=O)N2Cc1ccc(F)cc1	-8%	-8%[10.9 µM]	·	7%	?
COC(=O)c1cc(COc2ccc3oc(C)c(C(=O)OC)c3c2)c(C)o1	-13%	-18%	5µM*	2%	?
CCN(C(=O)C1CCCN(c2ncnc3c2nc2n3CCCCC2)C1)c1cccc(C)c1 (centres undefined)	·	·	·	6%	·
